This passage reports outcome and Potency results from PubChem BioAssay (Tox21).

Results filed as inconclusive are left out. Calls of active or inactive are those of the source. Unless noted, calls come from the whole dose curve; as a rule, active = well fitted curve in the direction sought with a large enough effect in the repeat runs; inconclusive = weak or mixed curves; inactive = no such curve, though single readings can be large; an effect the other way counts as inactive or inconclusive. Non-standard residues stand in square brackets, D forms with d. Residues, ends and D or L forms follow the SMILES beside them. *: point of attachment. Sta = CC(C)C[C@H](N)[C@@H](O)CC(=O)O; Isovaleryl = CC(C)CC(=O)*

A short description of experiment [1]: qHTS assay to identify small molecule antagonists of the glucocorticoid receptor (GR) signaling pathway - cell viability counter screen (AID 720693). Note: nearly all actives have a fitted effect of over 55% in size.
The nature of experiment [2]: qHTS assay for identifying genotoxic compounds that show differential cytotoxicity against isogenic chicken DT40 cell lines with known DNA damage response pathways - Rev3 mutant cell line (AID 743014). Note: nearly all actives have a fitted effect of over 55% in size. Note: potency is the fitted concentration of half-maximal effect.
Experiment [3] in a line: qHTS assay for identifying genotoxic compounds that show differential cytotoxicity against isogenic chicken DT40 cell lines with known DNA damage response pathways - Rad54/Ku70 mutant cell line (AID 743015). Note: nearly all actives have a fitted effect of over 60% in size. Note: potency is the fitted concentration of half-maximal effect. In general terms: In qHTS, concentration-response curves come from the screen itself.
The nature of experiment [4]: qHTS assay to identify small molecule antagonists of the androgen receptor (AR) signaling pathway - cell viability counter screen (AID 743033; note: nearly all actives have a fitted effect of over 45% in size).
The target in experiment [5] is Androgen receptor (Homo sapiens) (UniProt P10275). The experiment can be described thus: qHTS assay to identify small molecule antagonists of the androgen receptor (AR) signaling pathway (AID 743035; active = well fitted inhibition curve with a large enough effect in the signal ratio in the repeat runs, not every such curve was filed as active; the % refers to the signal ratio). Summed up:
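R1881 agonist challenge of a HEK293 UAS-beta-lactamase AR reporter line in the presence of compound (16 h, 37C); signal taken as FRET fluorescence after 2 h with LiveBLAzer B/G substrate at room temperature.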

The target is the same in experiment [6]. The experiment can be described thus: qHTS assay to identify small molecule agonists of the androgen receptor (AR) signaling pathway (AID 743036; active = well fitted activation curve with a large enough effect in the signal ratio in the repeat runs, with a control signal flat, not every such curve was filed as active; the % refers to the signal ratio). Summed up:
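AR-UAS-bla HEK293 cells, plated 4 h before dosing, were treated with compound for 16 h at 37C. beta-Lactamase reporter read after 2 h with LiveBLAzer B/G FRET substrate at room temperature.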

Experiment [7] has the same target. In words: qHTS assay to identify small molecule agonists of the androgen receptor (AR) signaling pathway using the MDA cell line (AID 743040; note: nearly all actives have a fitted effect of over 20% in size). A digest of the protocol:
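Stable MMTV-luciferase reporter in MDA-kb2 cells; note the promoter carries GR as well as AR response elements. 16 h compound treatment, 37C, 0% CO2; ONE-Glo luminescence endpoint.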

Experiment [8] can be described thus: qHTS assay to identify small molecule antagonists of the thyroid receptor (TR) signaling pathway - cell viability counter screen (AID 743064). Note: nearly all actives have a fitted effect of over 50% in size. A digest of the protocol:
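GH3.TRE-Luc rat pituitary cells dosed after 4 hr plating, co-stimulated with T3 at 1 nM final, incubated 23.5 h at 37 C. Viability measured in the same wells by CellTiter-Fluor fluorescence after 30 min further at 37 C.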

Experiment [9] is described as follows: qHTS assay for identifying genotoxic compounds that show differential cytotoxicity against isogenic chicken DT40 cell lines with known DNA damage response pathways - wild type cell line (AID 743012). Note: nearly all actives have a fitted effect of over 60% in size. Note: potency is the fitted concentration of half-maximal effect. Summed up:
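Endpoint: CellTiter-Glo luminescence, 30 min RT. Cells: wild type DT40, 300/well. Exposure: compounds in DMSO, 40 h, 37 C/5% CO2, after ~0.5 h pre-incubation.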

Experiment [10] is described as follows: qHTS assay to identify small molecule antagonists of the androgen receptor (AR) signaling pathway using the MDA cell line - cell viability counter screen (AID 743041; note: nearly all actives have a fitted effect of over 45% in size). Summed up:
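Using the breast carcinoma line MDA-kb2 AR-luc, test chemicals were co-incubated with R1881 for 16 h; CellTiter-Fluor reagent, added at 15.5 h, provided a fluorescence measure of live cells.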

Sequence of Androgen receptor (Homo sapiens) (P10275 whole entry, looked up): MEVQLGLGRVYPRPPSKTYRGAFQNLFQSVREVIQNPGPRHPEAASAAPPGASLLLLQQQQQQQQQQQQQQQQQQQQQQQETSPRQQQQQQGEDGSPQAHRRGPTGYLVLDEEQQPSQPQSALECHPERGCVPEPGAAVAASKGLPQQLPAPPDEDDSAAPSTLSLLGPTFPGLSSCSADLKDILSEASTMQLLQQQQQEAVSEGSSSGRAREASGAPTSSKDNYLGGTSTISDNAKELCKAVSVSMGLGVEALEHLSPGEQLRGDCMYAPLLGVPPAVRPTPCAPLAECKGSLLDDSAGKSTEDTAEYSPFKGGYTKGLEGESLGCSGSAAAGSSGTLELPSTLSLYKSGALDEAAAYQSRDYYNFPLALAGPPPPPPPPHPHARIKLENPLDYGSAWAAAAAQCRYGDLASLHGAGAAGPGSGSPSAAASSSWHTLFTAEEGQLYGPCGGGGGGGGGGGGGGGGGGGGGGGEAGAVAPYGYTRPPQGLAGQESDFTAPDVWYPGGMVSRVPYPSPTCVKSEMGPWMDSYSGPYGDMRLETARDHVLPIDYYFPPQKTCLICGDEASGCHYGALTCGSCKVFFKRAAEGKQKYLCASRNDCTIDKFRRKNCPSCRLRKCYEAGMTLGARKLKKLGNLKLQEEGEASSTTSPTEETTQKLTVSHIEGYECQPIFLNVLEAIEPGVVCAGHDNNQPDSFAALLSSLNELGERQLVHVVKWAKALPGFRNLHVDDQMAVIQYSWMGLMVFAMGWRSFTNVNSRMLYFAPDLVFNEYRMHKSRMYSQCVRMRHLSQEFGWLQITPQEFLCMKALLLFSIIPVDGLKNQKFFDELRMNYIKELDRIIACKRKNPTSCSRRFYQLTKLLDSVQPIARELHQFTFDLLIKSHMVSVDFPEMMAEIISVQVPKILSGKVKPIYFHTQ

As to `O=C[C@@H](O)[C@H](O)[C@H](O)CO`, the molecule was called inactive in experiment [1], in experiment [4], in experiment [5], in experiment [6] and in [7]. In addition, the Potency entry in experiment [2], in experiment [3] and in experiment [8] was “inactive” in each case.
Take `CC12CCCC=C1C(=O)OC2=O` (configuration not stated): the molecule was classed as inactive in experiment [1], in [4], in experiment [5], in experiment [6], in experiment [7] and in experiment [10]. The Potency result in experiment [9] and in [3] was “inactive” in each case.
Turning to `CN1C(CCl)Nc2cc(Cl)c(S(N)(=O)=O)cc2S1(=O)=O` (configuration not stated), the molecule was classed as inactive in [1], in [4] and in [10]. Moreover, the Potency in experiment [9] is 26.6 µM (active); in [3], 29.8 µM (active).
For `C[C@@H](CN1CC(=O)NC(=O)C1)N1CC(=O)NC(=O)C1`, the call in [1], in experiment [4], in experiment [5], in experiment [6], in [7] and in experiment [10] was inactive. Moreover, the Potency result in experiment [9], in [2] and in [8] was “inactive” each time.
For `C=CCCCCCCCCOC(C)=O`, the result in experiment [1], in experiment [4] and in experiment [10] was inactive. For the same molecule, the Potency result in experiment [9] and in experiment [2] was “inactive” throughout.
On to `CC(C)CC(=O)N[C@H](C(=O)N[C@H](C(=O)N[C@@H](CC(C)C)[C@@H](O)CC(=O)N[C@@H](C)C(=O)N[C@@H](CC(C)C)[C@@H](O)CC(=O)O)C(C)C)C(C)C` (Isovaleryl-VV[Sta]A[Sta]-OH), for which the molecule was classed as inactive in experiment [1], in experiment [4] and in experiment [10]. For the same molecule, the Potency entry in [9], in experiment [3] and in experiment [8] was “inactive” in each case.
With `CC(=O)OC/C=C(/C)CCC=C(C)C`, the molecule was classed as inactive in experiment [1], in experiment [4] and in experiment [10]. For the same molecule, the Potency entry in [9], in experiment [3] and in experiment [8] was “inactive” in each case.
Consider `CCCCCCCCCCCCCCCC/C=C/C1CC(=O)OC1=O` (configuration not stated), for which the result in experiment [1], in experiment [4] and in experiment [10] was inactive. Besides, the Potency result in experiment [9] and in experiment [2] was “inactive” in each case.
Regarding `O=c1[nH]c(=O)c2cn[nH]c2[nH]1`, the call in experiment [1], in [4] and in experiment [10] was inactive. In addition, the Potency result in experiment [9], in experiment [3] and in experiment [8] was “inactive” in each case.
For `COC(C)(C)CC(C)=O`, the molecule was called inactive in [1], in [4], in experiment [5], in [6], in experiment [7] and in experiment [10]. Also, the Potency in experiment [2] was 54.5 µM (active); in experiment [3], 61.1 µM (active). The Potency result in [8] is “inactive”.
For `Nc1nc(Cl)cc(Cl)n1`, the outcome in [1], in experiment [4] and in experiment [10] was inactive. The Potency result in [9] and in experiment [2] was “inactive” throughout.
On to `COC(=O)N/N=C/c1c[n+]([O-])c2ccccc2[n+]1[O-]`, for which the result in [1], in [4] and in [10] was inactive. Moreover, the Potency result in experiment [9] was “inactive”.
Take `CC(=O)c1c(C)cc(C(C)(C)C)cc1C`: the molecule was called inactive in [1], in experiment [4] and in experiment [10]. Further, the Potency result in experiment [9], in experiment [2] and in experiment [8] was “inactive” throughout.
As to `NS(=O)(=O)c1cc2c(cc1C(F)(F)F)NCNS2(=O)=O`, the outcome in experiment [1] and in experiment [10] was inactive. Besides, the Potency entry in experiment [9], in [2], in [3] and in experiment [8] was “inactive” each time.
With `O=C1CC2(CCCC2)CC(=O)N1CCNCC1COc2ccccc2O1` (configuration not stated), the outcome in [1] was inactive. For the same molecule, the Potency is 21.1 µM (active) in experiment [9], 26.6 µM (active) in experiment [2] and 26.6 µM (active) in experiment [3]. In addition, in [8], the Potency entry was “inactive”.
As for `CC(=O)OCC(=O)[C@@]1(O)CC[C@H]2[C@@H]3CCC4=CC(=O)C=C[C@]4(C)[C@H]3[C@@H](O)C[C@@]21C`, the call in experiment [1], in experiment [4] and in experiment [10] was inactive. The Potency result in [9] and in experiment [2] was “inactive” in each case.
As to `CCCCCC(=O)CC`, the call in [1], in experiment [4] and in [10] was inactive. In addition, the Potency entry in experiment [9] and in [3] was “inactive” throughout.
As for `O=Cc1ccccc1S(=O)(=O)O`, the molecule was called inactive in [1], in [4] and in experiment [10]. The Potency result in experiment [2] and in experiment [3] was “inactive” in each case.
Turning to `C[Si](C)(C)O[Si](O)(O)O`, the molecule was classed as inactive in experiment [1], in experiment [4] and in experiment [10]. The Potency in [2] is 61.1 µM (active).
With `CCCCN=C(N)N=C(N)N`, the outcome in experiment [1], in experiment [4] and in experiment [10] was inactive. For the same molecule, the Potency result in experiment [8] was “inactive”.
Take `C=C(C)C(=O)OCCOC1CC2CC1C1C=CCC21` (configuration not stated): the result in experiment [1], in [4] and in experiment [10] was inactive. Also, the Potency result in [8] was “inactive”.
Turning to `CCOCCOCCOC(C)=O`, the Potency entry in experiment [9], in experiment [2], in experiment [3] and in experiment [8] was “inactive” throughout. In addition, the call in experiment [4] and in experiment [10] was inactive.
For `CC(C)(O)CCCC1=CCC(C=O)CC1` (configuration not stated), the outcome in experiment [1], in [4] and in experiment [10] was inactive. Besides, the Potency in experiment [2] was 65.2 µM (active). The Potency result in experiment [8] was “inactive”.
`NNC(=O)CCCCC(=O)NN`: the molecule was classed as inactive in [1], in [4] and in [10]. Moreover, the Potency result in [2], in [3] and in experiment [8] was “inactive” each time.
For the molecule `CCC(C)c1nccnc1OC` (configuration not stated), the outcome in [1], in experiment [4] and in [10] was inactive. Also, the Potency result in experiment [2] and in experiment [8] was “inactive” throughout.
